Growth data for eleven compounds are collected here from PubChem BioAssay (NCI).

This is part of a sample that, as a whole, favours compounds with a hit. Of some 83,000 tested, about 20% had one in any assay.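 Plates (96-well) were seeded with cells, treated with compound at one concentration, and incubated for 48 hours before percent growth was determined.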 Values without a mark were called inactive. Calls of active or inactive are those of the source. The calls were made as follows: active = growth percent below 10; inactive = the rest.

Common to all, as to assay: NCI-60 one-dose screen, 48 h (100 = growth as untreated, 0 = no growth, -100 = all killed)
One test has as its system NCI-H23 lung. As to conditions: 10 µM unless noted.
For a further test, the system named is NCI-H322M lung. As to conditions: 10 µM unless noted.
A further test relates to HOP-62 NSCLC. As to conditions: 10 µM unless noted.
In a further test the test system is NCI-H522 lung. As to conditions: 10 µM unless noted.
In another test the test system is COLO 205 colon. As to conditions: 10 µM.
Another test concerns K-562 leukemia. Conditions: 10 µM unless noted.
The test system of another test is SF-295 CNS. As to conditions: 10 µM unless noted.
A further test deals with M14 melanoma. Conditions: 10 µM unless noted.
The next test has as its system U251 CNS. As to conditions: 10 µM unless noted.
In a further test the test system is LOX IMVI melanoma. As to conditions: 10 µM unless noted.
The test system of another test is SK-MEL-2 melanoma. Conditions: 10 µM unless noted.
The subject of another test is CAKI-1 renal. Conditions: 10 µM unless noted.
Another test deals with A498 renal. As to conditions: 10 µM unless noted.
The next test relates to MOLT-4 leukemia. As to conditions: 10 µM.
The next test has as its system RPMI-8226 leukemia. Conditions: 10 µM unless noted.
The test system of a further test is SK-OV-3 ovarian. Conditions: 10 µM unless noted.
Another test deals with HCT-116 colon. As to conditions: 10 µM unless noted.
The test system of another test is NCI-H226 lung. As to conditions: 10 µM unless noted.
Another test deals with EKVX NSCLC. As to conditions: 10 µM unless noted.

Turning to `COc1ccc(CN2CCN(Cc3ccccc3)CC2)c(O)c1`, the growth was 94.8% with NCI-H23 lung; 92.3% with NCI-H322M lung; 93.4% in the test on HOP-62 NSCLC; 71.9% in the test with NCI-H522 lung; 95.5% in the test on COLO 205 colon; 74.3% with K-562 leukemia. In addition, the growth with SF-295 CNS was 99.8%; in the test with M14 melanoma it was 89.5%; with U251 CNS it was 95.1%; with LOX IMVI melanoma, 92.1%; with SK-MEL-2 melanoma, 89.9%; in the test with CAKI-1 renal, 92.4%. Further, the growth with A498 renal is 95.5%; in the test on MOLT-4 leukemia, 83.7%; with RPMI-8226 leukemia, 77.1%; with SK-OV-3 ovarian, 95.7%; in the test on HCT-116 colon, 83.4%.

For `C/C(=N/OC(=O)N(C)C)c1cc(Cl)ccc1Cl`, the growth with NCI-H226 lung is 99.4%; in the test with HOP-62 NSCLC, 95.6%; in the test on NCI-H522 lung, 83.5%; in the test with COLO 205 colon it was 100%; in the test on K-562 leukemia, 104%; in the test on SF-295 CNS, 98.6%. In addition, the growth in the test on M14 melanoma was 109%; in the test with SK-MEL-2 melanoma it was 95.7%; in the test with A498 renal, 86.8%; in the test on MOLT-4 leukemia, 89.7%; in the test on RPMI-8226 leukemia it was 97.9%; with SK-OV-3 ovarian, 98.3%. Moreover, in the test with HCT-116 colon, the growth is 101%.

Turning to `COc1ccc(NP2(=O)OCC(C)(N)CO2)cc1` (stereo not drawn), the growth in the test on NCI-H23 lung was 92%; in the test on NCI-H226 lung, 105%; in the test on NCI-H522 lung, 92.5%; with COLO 205 colon it was 109%; with K-562 leukemia, 88.9%; in the test on M14 melanoma it was 101%. The growth is 108% in the test with SK-MEL-2 melanoma, 82.2% with MOLT-4 leukemia and 98.8% with HCT-116 colon.

Regarding `CCC(C)(C)O`, the growth in the test with NCI-H23 lung is 111%; in the test with NCI-H226 lung, 102%; in the test on COLO 205 colon, 110%; with SF-295 CNS, 87.7%; with M14 melanoma, 107%; in the test with U251 CNS, 108%. Also, the growth in the test with EKVX NSCLC was 98%; with CAKI-1 renal, 93.6%; in the test on A498 renal, 83.1%; in the test with MOLT-4 leukemia it was 121%; in the test with RPMI-8226 leukemia, 106%; in the test on SK-OV-3 ovarian, 118%. In the test on HCT-116 colon, the growth was 111%.

Consider `CC(C)OC(=S)[S-].[Au+].c1ccc([PH+](c2ccccc2)c2ccccc2)cc1`, for which the growth with NCI-H23 lung was 42.4%; in the test on NCI-H322M lung, 99.4%; in the test with HOP-62 NSCLC, 76%; in the test with NCI-H522 lung, -63.6% (active); with K-562 leukemia, 8.05% (active); in the test with SF-295 CNS, 91.1%. Besides, the growth is 11.5% with M14 melanoma; 11.2% in the test with U251 CNS; -64.9% (active) in the test with LOX IMVI melanoma; 33% in the test on SK-MEL-2 melanoma; 82.9% in the test with EKVX NSCLC; 16.7% in the test on CAKI-1 renal. Also, the growth in the test with RPMI-8226 leukemia is 3.19% (active); in the test with HCT-116 colon, 13.9%.

Regarding `COc1c(O)c2c3c(c1OC)-c1ccccc1CC3N(C)CC2` (stereo not drawn), the growth in the test on NCI-H23 lung is 102%; with NCI-H322M lung, 96.1%; with HOP-62 NSCLC it was 104%; with NCI-H522 lung, 88.6%; with K-562 leukemia it was 92.3%; in the test with SF-295 CNS, 99.9%. Also, the growth is 93.3% in the test with M14 melanoma; 99.1% in the test with U251 CNS; 99.3% with LOX IMVI melanoma; 94.3% in the test with CAKI-1 renal; 116% with A498 renal; 83.6% in the test on MOLT-4 leukemia. Moreover, the results for the growth in the test with RPMI-8226 leukemia, in the test with SK-OV-3 ovarian and with HCT-116 colon were 102%, 94.2% and 95.7%, respectively.

As for `COc1cc(NCCCCCN=C(N)N)c2ncccc2c1`, the growth in the test on NCI-H23 lung was 4.89% (active); in the test with HOP-62 NSCLC, 45.7%; in the test with NCI-H522 lung it was 9.47% (active); in the test with K-562 leukemia, 16.1%; in the test with SF-295 CNS, 61.1%; in the test with U251 CNS it was 28.1%. For the same compound, the growth in the test with LOX IMVI melanoma is 66.4%; in the test with SK-MEL-2 melanoma it was 43.3%; with CAKI-1 renal it was 104%; in the test with A498 renal, 89.6%; in the test on MOLT-4 leukemia it was 4.38% (active); with RPMI-8226 leukemia, 58.2%. The growth with SK-OV-3 ovarian was 94.9%; in the test with HCT-116 colon it was 6.08% (active).

Consider `O=C(N/N=C/c1ccc([N+](=O)[O-])o1)c1cc([N+](=O)[O-])cc([N+](=O)[O-])c1O`, for which the growth in the test on NCI-H23 lung is 94.1%; in the test on NCI-H226 lung, 97.9%; in the test on COLO 205 colon, 107%; in the test on SF-295 CNS, 104%; with M14 melanoma it was 102%; in the test on LOX IMVI melanoma, 84.5%. Besides, the growth was 108% with EKVX NSCLC; 88.5% in the test on CAKI-1 renal; 79.7% in the test with A498 renal; 62.8% in the test with MOLT-4 leukemia; 99.8% in the test on RPMI-8226 leukemia; 101% in the test with SK-OV-3 ovarian. In addition, the growth in the test on HCT-116 colon is 92.6%.

In the case of `CCCCOC(=O)c1ccccc1C(=O)O.CCCCOC(=O)c1ccccc1C(=O)O.[Cu+2]`, the growth was 107% with NCI-H23 lung; 104% with NCI-H322M lung; 127% with HOP-62 NSCLC; 95% in the test on NCI-H522 lung; 101% in the test on COLO 205 colon; 96.2% with K-562 leukemia. Also, the growth is 117% with SK-MEL-2 melanoma; 113% in the test on CAKI-1 renal; 105% in the test with A498 renal; 96.8% in the test with MOLT-4 leukemia; 93.4% in the test on SK-OV-3 ovarian.

In the case of `NC(=O)C(Cl)Cl`, the growth was 108% in the test with NCI-H23 lung; 94.4% with NCI-H322M lung; 102% in the test with HOP-62 NSCLC; 109% in the test on NCI-H522 lung; 113% in the test with COLO 205 colon; 100% with K-562 leukemia. Further, the growth with SF-295 CNS was 98.3%; in the test on M14 melanoma it was 112%; in the test on CAKI-1 renal, 98.1%; in the test on A498 renal, 106%; with RPMI-8226 leukemia, 105%; in the test with SK-OV-3 ovarian, 109%. Also, the growth in the test on HCT-116 colon is 107%.

Consider `COc1ccc(/C=C(/C(=O)N2CCCC2)c2cc(OC)c(OC)c(OC)c2)cc1N`, for which the growth was 41.7% in the test with NCI-H23 lung; 75.9% in the test on NCI-H226 lung; 3.14% (active) in the test on NCI-H522 lung; 5.31% (active) with COLO 205 colon; 16.1% with K-562 leukemia; 17.5% with SF-295 CNS. The growth in the test with M14 melanoma is 11.7%; in the test with U251 CNS, 31%; in the test on LOX IMVI melanoma it was 35.3%; in the test with SK-MEL-2 melanoma it was 42.6%; with EKVX NSCLC it was 52.8%; with A498 renal it was -0.924% (active). In addition, the growth was 34.4% in the test with MOLT-4 leukemia, 31.6% with RPMI-8226 leukemia, 28.7% in the test on SK-OV-3 ovarian and 23.5% in the test with HCT-116 colon.
